Laboratory results reported in the supplement of paper PMC11732987, “Enantioselective OTUD7B fragment discovery through chemoproteomics screening and high-throughput optimisation” (Communications Chemistry, 2025).

Experiments:
Assay in all cases: log2 ratio of Biotin-Ahx-Ub-VS probe labelling (fragment/DMSO); higher = less target engagement (more negative = stronger competition), active = hit call of the paper (q ≤ 0.05, log2 ratio ≤ -1)
Conditions in all cases: compound concentration: 200 uM; treatment time: 3 h
[1] = target: USP34 (UniProt Q70CQ2)
Summary of the method: (§1)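 HEK293T lysate, 495 µg per sample in Tris/CHAPS/IGEPAL buffer with protease inhibitors, was treated in triplicate with fragment at 200 µM or vehicle for 3 h and then with Biotin-Ahx-Ub-VS at 0.5 µM final for 1 h. Labelled DUBs were NeutrAvidin-enriched, digested with LysC and trypsin, and run by diaPASEF LC-MS/MS. Spectronaut label-free quantities were global-median-normalised, and values are average log2 fragment/vehicle ratios by unpaired t-test on proteins with ≥2 unique peptides.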

[2] = target: T1, USP36 (UniProt Q9P275)
T1 sequence (whole entry): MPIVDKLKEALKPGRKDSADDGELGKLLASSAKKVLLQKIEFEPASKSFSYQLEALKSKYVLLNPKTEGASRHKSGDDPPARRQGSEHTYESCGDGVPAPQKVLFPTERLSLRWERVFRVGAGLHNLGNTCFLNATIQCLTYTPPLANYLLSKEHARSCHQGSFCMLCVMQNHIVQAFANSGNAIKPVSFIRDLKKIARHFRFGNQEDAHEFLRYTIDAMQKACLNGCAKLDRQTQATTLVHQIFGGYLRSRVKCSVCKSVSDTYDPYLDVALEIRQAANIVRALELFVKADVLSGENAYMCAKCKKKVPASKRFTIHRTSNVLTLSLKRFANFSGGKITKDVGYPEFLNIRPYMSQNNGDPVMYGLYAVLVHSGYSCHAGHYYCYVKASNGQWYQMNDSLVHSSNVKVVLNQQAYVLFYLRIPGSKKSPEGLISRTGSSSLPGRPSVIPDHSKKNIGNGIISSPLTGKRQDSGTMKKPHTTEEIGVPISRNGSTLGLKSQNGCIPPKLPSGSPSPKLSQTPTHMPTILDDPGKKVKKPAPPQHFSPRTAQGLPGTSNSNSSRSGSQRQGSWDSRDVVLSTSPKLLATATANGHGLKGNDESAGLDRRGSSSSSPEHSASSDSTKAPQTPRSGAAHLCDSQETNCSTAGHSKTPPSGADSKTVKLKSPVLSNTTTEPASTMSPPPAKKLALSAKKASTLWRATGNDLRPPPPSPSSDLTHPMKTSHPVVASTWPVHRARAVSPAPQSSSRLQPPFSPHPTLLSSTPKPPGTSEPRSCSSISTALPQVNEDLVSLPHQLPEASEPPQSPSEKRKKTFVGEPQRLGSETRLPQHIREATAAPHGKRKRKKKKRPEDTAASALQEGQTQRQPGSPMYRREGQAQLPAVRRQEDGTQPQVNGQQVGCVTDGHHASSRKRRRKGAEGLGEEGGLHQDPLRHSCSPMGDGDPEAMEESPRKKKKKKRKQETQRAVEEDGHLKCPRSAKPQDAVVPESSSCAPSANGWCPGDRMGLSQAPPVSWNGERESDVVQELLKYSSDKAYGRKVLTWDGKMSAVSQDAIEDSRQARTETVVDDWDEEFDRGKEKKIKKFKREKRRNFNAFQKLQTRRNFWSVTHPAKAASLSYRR
Summary of the method: as §1

[3] = target: T2, USP38 (UniProt Q8NB14)
T2 sequence (whole entry): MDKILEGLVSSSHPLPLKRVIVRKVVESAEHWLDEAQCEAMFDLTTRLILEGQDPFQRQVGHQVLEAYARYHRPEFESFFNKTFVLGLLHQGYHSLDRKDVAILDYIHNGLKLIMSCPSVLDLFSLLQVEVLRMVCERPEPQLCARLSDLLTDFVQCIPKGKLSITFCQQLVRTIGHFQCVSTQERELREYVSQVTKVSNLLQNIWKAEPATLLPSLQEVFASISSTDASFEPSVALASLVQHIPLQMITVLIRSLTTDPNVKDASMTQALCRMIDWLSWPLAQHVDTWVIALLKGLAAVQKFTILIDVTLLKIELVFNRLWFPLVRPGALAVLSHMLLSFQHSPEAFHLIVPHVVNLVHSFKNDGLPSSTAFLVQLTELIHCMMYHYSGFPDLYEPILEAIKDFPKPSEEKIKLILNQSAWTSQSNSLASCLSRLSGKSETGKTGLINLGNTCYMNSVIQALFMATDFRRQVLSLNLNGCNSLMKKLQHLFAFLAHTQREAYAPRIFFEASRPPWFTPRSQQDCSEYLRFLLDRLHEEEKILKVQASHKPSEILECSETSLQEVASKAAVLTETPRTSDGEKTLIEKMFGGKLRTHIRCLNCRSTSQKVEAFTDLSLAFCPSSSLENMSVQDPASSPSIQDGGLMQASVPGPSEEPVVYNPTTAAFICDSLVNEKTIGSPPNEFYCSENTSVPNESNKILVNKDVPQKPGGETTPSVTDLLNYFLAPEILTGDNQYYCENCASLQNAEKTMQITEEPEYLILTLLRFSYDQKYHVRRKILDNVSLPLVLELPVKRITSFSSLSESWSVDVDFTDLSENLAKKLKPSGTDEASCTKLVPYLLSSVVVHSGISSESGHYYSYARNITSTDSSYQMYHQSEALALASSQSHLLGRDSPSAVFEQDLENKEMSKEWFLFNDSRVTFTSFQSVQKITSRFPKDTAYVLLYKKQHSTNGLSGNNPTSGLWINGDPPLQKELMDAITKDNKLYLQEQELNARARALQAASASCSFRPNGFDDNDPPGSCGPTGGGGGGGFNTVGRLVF
Summary of the method: as §1

[4] = target: T3, USP39 (UniProt Q53GS9)
T3 sequence (whole entry): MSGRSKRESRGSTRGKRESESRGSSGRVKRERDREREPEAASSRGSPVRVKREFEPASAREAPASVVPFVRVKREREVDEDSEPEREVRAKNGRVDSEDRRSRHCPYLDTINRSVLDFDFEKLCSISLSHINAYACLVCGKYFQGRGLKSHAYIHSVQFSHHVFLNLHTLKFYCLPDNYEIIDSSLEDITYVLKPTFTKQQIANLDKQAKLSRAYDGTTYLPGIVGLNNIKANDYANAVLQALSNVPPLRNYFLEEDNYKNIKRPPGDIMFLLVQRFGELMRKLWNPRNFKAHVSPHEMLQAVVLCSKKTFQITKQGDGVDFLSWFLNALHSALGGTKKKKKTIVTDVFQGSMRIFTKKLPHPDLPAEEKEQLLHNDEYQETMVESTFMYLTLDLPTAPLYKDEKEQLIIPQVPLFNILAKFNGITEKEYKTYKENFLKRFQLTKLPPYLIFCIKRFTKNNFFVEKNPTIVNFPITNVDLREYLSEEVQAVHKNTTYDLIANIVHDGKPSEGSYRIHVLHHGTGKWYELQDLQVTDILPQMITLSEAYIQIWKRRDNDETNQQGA
Summary of the method: as §1

[5] = target: T4, USP4 (UniProt Q13107)
T4 sequence (whole entry): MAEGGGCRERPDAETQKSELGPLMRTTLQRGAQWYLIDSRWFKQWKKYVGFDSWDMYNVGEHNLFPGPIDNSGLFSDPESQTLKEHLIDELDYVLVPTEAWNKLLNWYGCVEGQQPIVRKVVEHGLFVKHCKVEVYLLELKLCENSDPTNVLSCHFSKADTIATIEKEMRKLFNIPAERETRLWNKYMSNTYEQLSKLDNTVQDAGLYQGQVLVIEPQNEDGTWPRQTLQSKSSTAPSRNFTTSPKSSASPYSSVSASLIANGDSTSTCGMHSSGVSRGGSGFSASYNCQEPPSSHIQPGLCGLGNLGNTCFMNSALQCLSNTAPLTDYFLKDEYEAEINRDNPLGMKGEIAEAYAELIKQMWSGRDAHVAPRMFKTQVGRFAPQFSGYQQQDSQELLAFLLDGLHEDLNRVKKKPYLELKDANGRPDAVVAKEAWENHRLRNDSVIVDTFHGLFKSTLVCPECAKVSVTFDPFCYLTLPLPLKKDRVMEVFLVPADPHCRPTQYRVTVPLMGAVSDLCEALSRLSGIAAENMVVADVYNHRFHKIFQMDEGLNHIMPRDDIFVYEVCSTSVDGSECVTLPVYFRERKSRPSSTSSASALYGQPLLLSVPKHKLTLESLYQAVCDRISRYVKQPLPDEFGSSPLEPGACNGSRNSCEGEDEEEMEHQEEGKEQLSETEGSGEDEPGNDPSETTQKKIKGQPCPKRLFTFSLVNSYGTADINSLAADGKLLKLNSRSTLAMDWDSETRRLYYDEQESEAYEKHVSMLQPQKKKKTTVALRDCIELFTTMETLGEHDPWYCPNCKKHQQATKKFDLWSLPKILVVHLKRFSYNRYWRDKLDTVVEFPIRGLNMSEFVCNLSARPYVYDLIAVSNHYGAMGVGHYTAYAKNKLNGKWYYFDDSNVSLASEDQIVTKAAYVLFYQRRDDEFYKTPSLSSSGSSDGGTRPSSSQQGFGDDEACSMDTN
Summary of the method: as §1

Measured: log2 ratio of Biotin-Ahx-Ub-VS probe labelling

Sequence of USP34 (Q70CQ2 whole entry, the tested form may be a part): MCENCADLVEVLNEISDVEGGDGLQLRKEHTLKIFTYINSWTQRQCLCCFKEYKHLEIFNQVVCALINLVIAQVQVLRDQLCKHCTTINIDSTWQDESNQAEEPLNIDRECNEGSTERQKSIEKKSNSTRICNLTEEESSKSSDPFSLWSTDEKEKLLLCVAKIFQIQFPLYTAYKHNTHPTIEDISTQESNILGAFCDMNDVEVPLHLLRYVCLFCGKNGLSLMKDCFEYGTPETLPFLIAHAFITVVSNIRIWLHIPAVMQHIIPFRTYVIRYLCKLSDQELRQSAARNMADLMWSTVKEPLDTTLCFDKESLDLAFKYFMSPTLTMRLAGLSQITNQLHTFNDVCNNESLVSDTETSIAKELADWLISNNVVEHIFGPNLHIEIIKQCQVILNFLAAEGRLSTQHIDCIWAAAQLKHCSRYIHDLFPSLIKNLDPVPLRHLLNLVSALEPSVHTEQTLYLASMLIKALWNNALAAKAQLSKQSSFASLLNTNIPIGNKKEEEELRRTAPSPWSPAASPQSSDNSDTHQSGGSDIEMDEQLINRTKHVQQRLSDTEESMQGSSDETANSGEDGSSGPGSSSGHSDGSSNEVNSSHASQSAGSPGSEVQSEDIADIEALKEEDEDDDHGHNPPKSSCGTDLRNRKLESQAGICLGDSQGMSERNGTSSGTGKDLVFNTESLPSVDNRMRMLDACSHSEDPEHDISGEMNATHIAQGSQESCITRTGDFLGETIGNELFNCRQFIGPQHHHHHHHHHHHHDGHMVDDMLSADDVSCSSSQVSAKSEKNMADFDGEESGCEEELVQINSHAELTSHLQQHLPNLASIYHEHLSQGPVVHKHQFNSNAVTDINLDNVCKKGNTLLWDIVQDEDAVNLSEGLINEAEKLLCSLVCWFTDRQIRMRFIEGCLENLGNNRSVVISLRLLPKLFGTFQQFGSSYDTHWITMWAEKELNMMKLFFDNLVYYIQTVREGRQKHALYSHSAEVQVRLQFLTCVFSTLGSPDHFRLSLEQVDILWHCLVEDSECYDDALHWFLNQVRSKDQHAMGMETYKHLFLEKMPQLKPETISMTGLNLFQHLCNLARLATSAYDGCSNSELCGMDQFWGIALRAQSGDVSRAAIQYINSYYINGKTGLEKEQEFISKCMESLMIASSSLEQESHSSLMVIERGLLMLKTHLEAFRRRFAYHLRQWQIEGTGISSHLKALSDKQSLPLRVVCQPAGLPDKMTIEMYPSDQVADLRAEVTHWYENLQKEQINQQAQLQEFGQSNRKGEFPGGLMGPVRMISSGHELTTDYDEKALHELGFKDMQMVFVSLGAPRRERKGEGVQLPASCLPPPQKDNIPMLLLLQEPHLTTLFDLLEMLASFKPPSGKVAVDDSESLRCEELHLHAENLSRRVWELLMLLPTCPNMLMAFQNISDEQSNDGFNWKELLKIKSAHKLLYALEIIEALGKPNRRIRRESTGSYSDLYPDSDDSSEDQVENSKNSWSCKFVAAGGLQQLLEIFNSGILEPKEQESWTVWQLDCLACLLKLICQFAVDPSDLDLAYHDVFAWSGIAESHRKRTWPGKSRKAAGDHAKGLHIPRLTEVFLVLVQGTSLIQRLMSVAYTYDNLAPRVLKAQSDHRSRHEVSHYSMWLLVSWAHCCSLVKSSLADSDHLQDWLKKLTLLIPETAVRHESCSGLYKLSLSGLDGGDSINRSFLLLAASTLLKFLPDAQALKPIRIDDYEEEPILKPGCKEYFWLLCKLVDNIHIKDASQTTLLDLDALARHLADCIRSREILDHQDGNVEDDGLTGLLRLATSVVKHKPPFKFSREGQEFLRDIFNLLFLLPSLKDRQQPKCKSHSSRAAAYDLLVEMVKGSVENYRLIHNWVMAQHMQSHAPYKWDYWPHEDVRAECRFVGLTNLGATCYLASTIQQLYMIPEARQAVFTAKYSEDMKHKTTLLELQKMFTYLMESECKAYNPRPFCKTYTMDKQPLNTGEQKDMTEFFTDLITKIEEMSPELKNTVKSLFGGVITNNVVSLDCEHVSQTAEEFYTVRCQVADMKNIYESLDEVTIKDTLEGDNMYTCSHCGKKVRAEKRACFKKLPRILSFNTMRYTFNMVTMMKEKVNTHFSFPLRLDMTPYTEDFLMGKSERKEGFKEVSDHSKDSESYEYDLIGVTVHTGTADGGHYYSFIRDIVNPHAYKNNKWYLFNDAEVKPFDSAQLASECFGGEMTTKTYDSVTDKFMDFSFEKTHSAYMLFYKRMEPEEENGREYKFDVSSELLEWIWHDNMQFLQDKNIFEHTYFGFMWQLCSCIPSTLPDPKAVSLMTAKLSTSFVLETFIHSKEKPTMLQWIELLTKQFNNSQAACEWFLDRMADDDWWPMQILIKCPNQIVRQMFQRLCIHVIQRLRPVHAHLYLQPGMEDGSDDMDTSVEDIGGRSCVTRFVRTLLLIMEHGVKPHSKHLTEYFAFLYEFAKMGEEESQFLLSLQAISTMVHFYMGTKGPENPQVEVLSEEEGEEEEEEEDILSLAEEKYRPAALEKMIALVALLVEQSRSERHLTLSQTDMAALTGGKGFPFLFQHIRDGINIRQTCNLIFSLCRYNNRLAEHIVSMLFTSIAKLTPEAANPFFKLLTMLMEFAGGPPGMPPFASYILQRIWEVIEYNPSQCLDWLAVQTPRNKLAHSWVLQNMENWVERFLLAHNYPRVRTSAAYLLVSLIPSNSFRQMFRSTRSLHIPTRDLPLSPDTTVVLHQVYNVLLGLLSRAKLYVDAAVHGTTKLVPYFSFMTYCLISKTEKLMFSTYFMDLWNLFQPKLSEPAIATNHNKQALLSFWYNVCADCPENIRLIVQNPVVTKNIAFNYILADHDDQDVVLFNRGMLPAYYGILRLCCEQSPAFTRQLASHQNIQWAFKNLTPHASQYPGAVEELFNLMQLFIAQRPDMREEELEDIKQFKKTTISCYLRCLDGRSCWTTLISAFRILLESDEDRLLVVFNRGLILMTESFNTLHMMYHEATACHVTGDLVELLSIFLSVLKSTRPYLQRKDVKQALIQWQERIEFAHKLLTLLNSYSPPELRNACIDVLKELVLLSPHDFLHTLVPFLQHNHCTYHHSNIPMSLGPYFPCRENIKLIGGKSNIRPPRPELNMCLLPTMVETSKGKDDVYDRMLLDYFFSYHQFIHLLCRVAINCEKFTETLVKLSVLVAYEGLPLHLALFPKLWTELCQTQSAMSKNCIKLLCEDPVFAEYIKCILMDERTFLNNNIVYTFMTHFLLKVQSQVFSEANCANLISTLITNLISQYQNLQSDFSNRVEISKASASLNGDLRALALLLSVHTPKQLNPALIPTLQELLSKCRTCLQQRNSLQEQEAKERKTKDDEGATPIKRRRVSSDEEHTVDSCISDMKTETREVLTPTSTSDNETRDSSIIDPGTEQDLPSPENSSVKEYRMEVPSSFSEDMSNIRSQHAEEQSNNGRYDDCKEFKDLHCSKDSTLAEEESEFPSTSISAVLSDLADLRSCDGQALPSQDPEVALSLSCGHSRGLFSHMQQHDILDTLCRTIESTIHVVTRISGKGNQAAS

CC(=O)Nc1ccc(NC(=O)CCl)cc1
inactive: [1] -0.128 | [2] -0.0191 | [3] 0.0936 | [4] 0.432 | [5] -0.163
